Experimental data taken from PubChem BioAssay AID651661 (Broad Institute, 2012).
The whole screen tested about 350,000 compounds, of which about 2,300 (0.66%) were called active. Only a selection was taken, and actives are over-represented in it overall. A number with no mark means an inactive call.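 How the source made its calls: active means mean inhibition of at least 50% after viability correction, with every replicate also passing that limit; inconclusive means mean reaches 50% but only one of two replicates passes; inactive means the rest.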

test: blockers of EWS/Fli transcriptional output – A673 cells, NR0B1 luciferase, luminescence, MLPCN library, primary screen (AID 651661); details: A673 NR0B1-luciferase reporter, viability-normalised; at 12.6 µM; hits give high values;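 further: firefly luciferase signal divided by Alamar Blue viability fluorescence both relative to DMSO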

Structure (SMILES) | inhibition
O=C(C1CCOCC1)N1C[C@H]2[C@@H](c3ccccc31)[C@@H](CO)N2Cc1ccccc1 | 2.37%
C=CCOc1ccc(/C=C2\SC(=S)N(CCC(=O)O)C2=O)cc1 | 78.5% (active)
COc1ccc(-c2cnc3c(c2)C(=O)N([C@@H](C)CO)C[C@H](C)[C@@H](CN(C)C(=O)C2CC2)O3)cc1 | -4.94%
Cc1ccc(-n2c(-c3ccc(Cl)cc3)n[nH]c2=S)cc1 | 3.61%
Cc1cc(C(=O)Nc2ccc3c(c2)C(=O)N(C)[C@@H]2CC[C@@H](CC(=O)NC4CCCC4)O[C@@H]2CO3)no1 | 4.52%
CCCN1C[C@@H](C)[C@H](OC)CN(C)C(=O)c2cc(NC(=O)CC)ccc2OC[C@@H]1C | -0.843%
COc1ccc(/C=C2\SC(=S)N(CCC(=O)N3CCOCC3)C2=O)cc1OC | 0.114%
CC[C@]1(O)CC2CN(CCc3c([nH]c4ccccc34)[C@@](C(=O)OC)(c3cc4c(cc3OC)N(C=O)[C@H]3[C@@](O)(C(=O)OC)[C@H](OC(C)=O)[C@]5(CC)C=CCN6CC[C@]43[C@@H]65)C2)C1 (stereo partly drawn) | 61.7% (active)
Cc1noc(C)c1NC(=O)N(C)C[C@@H]1Oc2ccc(NC(=O)CCN3CCOCC3)cc2CC(=O)N([C@H](C)CO)C[C@@H]1C | -3.43%
C[C@@H]1CN([C@H](C)CO)C(=O)c2cccc(NS(=O)(=O)c3cn(C)cn3)c2O[C@H]1CN(C)S(=O)(=O)c1ccc(Cl)cc1 | 1.45%
O=C(Nc1cc(F)ccc1F)N1CCCCN2[C@H](CO)[C@@H](c3ccc(-c4cccnc4)cc3)[C@@H]2C1 | -2.34%
CCCc1cc(=O)[nH]c(SCC(=O)c2c(N)n(CC(C)C)c(=O)n(C)c2=O)n1 | 61.7% (active)
O=C(NC1CCCC1)N1CC(=O)N2[C@H](C1)[C@H](c1ccc(/C=C/c3ccccc3)cc1)[C@@H]2CO | 3.76%
CO[C@@H]1CN(C)C(=O)c2cc(NC(=O)C3CC3)ccc2OC[C@H](C)N(CC2CC2)C[C@H]1C | -3.56%
CNC[C@H]1Oc2cc(C#CC3CCCC3)ccc2S(=O)(=O)N([C@H](C)CO)C[C@@H]1C | 3.9%
CCCC(=O)Nc1ccc2c(c1)C(=O)N(C)[C@H]1CC[C@@H](CC(=O)NCC(F)(F)F)O[C@@H]1CO2 | 3%
O=C(C[C@@H]1C[C@@H]2c3cc(NS(=O)(=O)c4ccc(F)cc4)ccc3O[C@@H]2[C@@H](CO)O1)N1CCOCC1 | -1.95%
O=C(C[C@@H]1C=C[C@@H](NS(=O)(=O)c2ccccc2)[C@H](CO)O1)N1CCN(c2ccccc2)CC1 | 2.46%
CCCNC(=O)N1CC2(C1)[C@@H](c1ccccc1)[C@@H](CO)N2C(=O)CC1CC1 | 2.39%
COc1ccc2c3c(n(C)c2c1)[C@H](CO)N(Cc1ccc(F)cc1)CC31CN(CC2CCOCC2)C1 | -3.68%
COCC(=O)Nc1ccc2c(c1)C(=O)N(C)C[C@H](OC)[C@@H](C)CN(CCc1ccccc1)[C@@H](C)CO2 | 2.64%
Nc1c(C(=O)NCc2ccccc2)nnn1Cc1cccc(Cl)c1 | 53% (active)
O=c1oc2ccccc2cc1-c1cn(-c2ccccc2)c(=S)[nH]1 | 67.6% (active)
O=C(CCc1ccccc1Cl)Nc1ccc(S(=O)(=O)Nc2nccs2)cc1 | 8.82%

Structure (SMILES) | inhibition
CCOC(=O)C(=Cc1ccccc1)C(=O)c1ccccc1 | -15.6%
CCC(=O)Nc1ccc2c(c1)C(=O)N(C)[C@H]1CC[C@H](CC(=O)NC3Cc4ccccc4C3)O[C@H]1CO2 | 4.71%
O=C(OC12CC3CC(CC(C3)C1)C2)c1ccc(NCc2cc(O)ccc2O)cc1 | 30.8%
Cc1cc(C)nc(S/C=C/C(=O)c2ccccc2)n1 | 50.2% (active)
C[C@@H]1CN([C@@H](C)CO)C(=O)Cc2cc(NC(=O)Nc3ccc4c(c3)OCO4)ccc2O[C@@H]1CN(C)CC1CCCCC1 | -9.05%
CC(NC(=S)Nc1ccc(OC(F)F)cc1)c1ccc(F)cc1 (stereo not drawn) | 0.035%
CC(C)NC(=O)N(C)C[C@H]1Oc2ccc(NC(=O)CCCCCC(=O)Nc3ccccc3N)cc2CC(=O)N([C@@H](C)CO)C[C@H]1C | -5.03%
CC(C)NC(=O)N1[C@@H]2CN(C(=O)C3CCCCC3)c3ccccc3[C@@H]2[C@@H]1CO | 1.34%
O=C(Nc1ccncc1)c1cc(-c2ccccn2)nc2ccc(Br)cc12 | 17%
C[C@@H]1CN([C@H](C)CO)C(=O)c2cccc(NC(=O)Nc3ccccc3)c2O[C@@H]1CN(C)C(=O)NC1CCCCC1 | 4.76%
O=C(c1ccccc1)N1CCN(c2cc(-c3ccccc3)nc3cc(-c4cccc(Cl)c4)nn23)CC1 | -22.8%
CCOc1ccc(OCc2cccc(C(=O)N(CC)CC)c2)cc1 | 67.8% (active)
O=C(c1ccccc1)N1CC(=O)N2[C@@H](CO)[C@H](c3ccc(C#CC4CC4)cc3)[C@@H]2C1 | -6.36%
CC(=O)N(CN1C(=O)C2C3C=CC(C3)C2C1=O)c1cccc(Cl)c1 (stereo not drawn) | -2.77%
O=C(C[C@@H]1CC[C@H]2[C@@H](COC[C@H](O)CN2Cc2ccc(F)cc2)O1)N1CCc2ccccc2C1 | 2.81%
COc1ccc2c3c([nH]c2c1)[C@H](CO)N(S(=O)(=O)c1cn(C)cn1)CC31CCN(CC2CC2)CC1 | -3.8%
O=C(Nc1ccc(N2CCCCC2)cc1)c1cc(S(=O)(=O)N2CCOCC2)ccc1F | 0.758%
O=C(Nc1ccc(F)cc1)N[C@@H]1CC[C@H](CC(=O)N2CCCCC2)O[C@H]1CO | 6.37%
O=C(C1CCCC1)N1CC(=O)N2[C@H](C1)[C@@H](c1ccc(-c3ccccc3F)cc1)[C@@H]2CO | -3.17%
CO[C@H]1CN(C)C(=O)c2ccc(NS(C)(=O)=O)cc2OC[C@@H](C)N(Cc2ccccc2)C[C@H]1C | -2.52%
COC(=O)C1=C(C)N(Cc2cccc(C(F)(F)F)c2)C(=NCc2ccccc2)NC1c1ccc(Cl)cc1 (stereo not drawn) | 36.5%
COC(=O)Cc1[nH]n(-c2nc3ccccc3s2)c(=O)c1C(C)=Nc1ccc(OC)cc1 | 67.1% (active)
COC(=O)c1ccc(NCc2cc(O)ccc2O)cc1 | 61.8% (active)
CC(CN1CCOCC1)OC(=O)c1ccc(Cl)cc1Cl (stereo not drawn) | -6.54%
